Reference: PubChem BioAssay
Active and inactive are the calls of the source.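 How the source made its calls: active means z-score of at least 1.8 in each of two replicates, scored against plate mean and spread of sample wells; inactive means the rest.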

assay: MELAS cybrid and Rieske KO viability enhancers – cell-based, MELAS cybrids, Rieske KO mouse fibroblasts, CellTiter-Glo, primary screen (AID 1508586); conditions: Rieske KO mouse fibroblast survival, low glucose, CellTiter-Glo 72 h;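 further: test concentration not given here; z relative to plate mean and SD of compound and empty wells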

| Structure (SMILES) | z-score |
| --- | --- |
| CC(C)C[C@H]1NC(=O)[C@H]2CN(C(=O)OCc3ccccc3)CCN2C1=O | -0.118 |
| COC(=O)CCN1CC(OCc2ccncc2)CN(C(=O)c2csc(SC)n2)CC1=O (stereo not given) | -0.661 |
| CCCCNC(=O)[C@@H]1C[C@H](CN2CCOCC2)CN(Cc2ccc3ccccc3c2)C1 | 0.627 |
| CC(C)CCNc1cc(C(=O)NCCn2ccnc2)cc(S(=O)(=O)Nc2ccccc2)c1 | -0.223 |
| Cc1ccc(C(C)CCN2CCC3(CC2)C(=O)N(C(C)C)C(=O)N3CCC(C)C)o1 (stereo not given) | -0.496 |
| COCCCNC(=O)c1nn(C)c2c1CN(C(=O)Cc1c(C)[nH]c3c(F)cccc13)CC2 | -0.829 |
| O=C([C@@H]1C[C@H](CN2CCOCC2)CN(Cc2ccc3ccccc3c2)C1)N1CCCC1 | -0.119 |
| O=C1N[C@@H](Cc2c[nH]c3ccccc23)C(=O)N2C[C@@H](NCc3ccccc3Cl)C[C@@H]12 | 0.134 |
| CN(C)c1ccc(/C=C/CN2CC(=O)N(CCCN3CCCC3=O)CC(O)C2)cc1 (stereo not given) | -0.286 |
| Cc1ccc(C(=O)N[C@H]2C[C@H]3C(=O)N[C@@H](Cc4ccc(O)cc4)C(=O)N3C2)cc1F | -0.468 |
| Cc1csc(-c2cc(C(=O)N3CCC(N(C)C)C3)cc(S(=O)(=O)N3CCOCC3)c2)c1 (stereo not given) | 0.349 |
| O=C1N[C@@H](Cc2ccccc2)C(=O)N2CCN(C(=O)c3cccs3)C[C@H]12 | -0.046 |
| O=C1N[C@@H](COCc2ccccc2)C(=O)N2C[C@@H](NCc3cnn(-c4cccc(F)c4)c3)C[C@@H]12 | -0.436 |
| Cc1cc(-c2cc3c(n(Cc4cccnc4)c2=O)CCN(C(=O)C2Cc4ccccc4O2)C3)ccc1F (stereo not given) | 1.95 |
| Cn1nc(C(=O)N2CCCCC2)c2c1CCC(NCC1(c3ccccc3)CCOCC1)C2 (stereo not given) | 0.153 |
| Cc1[nH]cnc1CNc1cc(C(=O)Nc2cccc(N(C)C)c2)cc(S(=O)(=O)N2CCCC2)c1 | -0.954 |
| CN1CC(=O)N2CCN(C(=O)NCc3ccccc3)C[C@@H]2C1=O | -0.297 |
| COc1ccc(CN2C[C@@H](CN3CCOCC3)C[C@@H](C(=O)NCC3CCCO3)C2)cc1OC (stereo not given in full) | 0.461 |
| CCOC(=O)c1csc(CCNC2CCc3c(c(C(=O)N4CCc5ccccc5C4)nn3C)C2)n1 (stereo not given) | 0.117 |
| O=C(NCc1ccccn1)c1cc(NCC2CC2)cc(S(=O)(=O)N2CCCC2)c1 | -0.67 |

| Structure (SMILES) | z-score |
| --- | --- |
| COC(=O)c1c(NC(=O)C2CCC2)c2cc(NC3CCSCC3)cnc2n1CCc1ccccn1 | -0.308 |
| CCOC(=O)c1nn(CCC(F)(F)F)c2c1CN(C(=O)c1ccco1)CC2 | -0.531 |
| CNS(=O)(=O)c1cc(NCc2cc3ccccc3s2)cc(C(=O)Nc2ccc(OC)cc2)c1 | 0.602 |
| Cc1noc(C)c1CC(=O)N1CCc2c(c(C(=O)N3CCOCC3)nn2CCCc2ccccc2)C1 | -0.571 |
| CC(C)CN1CC(OCc2cccc(F)c2)CN(Cc2cccn2-c2ncccn2)CC1=O (stereo not given) | -0.624 |
| C=CCn1nc(C(=O)N2CCCC2)c2c1CCC(NCc1ccccc1OC(F)(F)F)C2 (stereo not given) | 0.327 |
| COCCN1C(=O)N(C2Cc3ccccc3C2)C(=O)C12CCN(Cc1cnn(C)c1C)CC2 | -0.00202 |
| COc1cccc(C(=O)N2CCN3C(=O)[C@@H]4C[C@@H](O)CN4C(=O)[C@H]3C2)c1 | 0.379 |
| Cn1nc(C(=O)NCc2cccnc2)c2c1CCN(Cc1ccc3c(c1)Cc1ccccc1-3)C2 | -0.0827 |
| O=C1N[C@@H](CSCc2ccccc2)C(=O)N2CCN(C(=O)Oc3ccccc3)C[C@H]12 | -0.171 |
| Cc1csc(-c2cc(C(=O)NCCCN3CCOCC3)cc(S(=O)(=O)N3CCOCC3)c2)c1 | 0.151 |
| CC(C)Cn1nc(C(=O)N2CCCC2)c2c1CCC(NCCc1cccs1)C2 (stereo not given) | -0.284 |
| Cc1ncc(CNc2cc(C(=O)Nc3cccc(N(C)C)c3)cc(S(=O)(=O)N3CCCC3)c2)[nH]1 | -0.237 |
| O=C(N[C@H]1C[C@H]2C(=O)N3CCC[C@H]3C(=O)N2C1)c1cccnc1Oc1ccc(Cl)cc1 | -0.898 |
| CCCCc1ncc(CN2CCc3c(cc(-c4ccncc4)c(=O)n3C/C=C/c3ccccc3)C2)[nH]1 | -0.0119 |
| Cc1ccc(-c2cc(C(=O)N3CCSCC3)cc(S(=O)(=O)N3CCOCC3)c2)s1 | -0.0192 |
| Cc1ccc(C(C)CCN2CCc3c(c(C(=O)N4CCC(O)CC4)nn3CCc3ccccc3)C2)o1 (stereo not given) | -0.539 |
| COCc1ccc(CN2CCC3(CC2)C(=O)N(C2Cc4ccccc4C2)C(=O)N3CC(C)C)o1 | -0.702 |
| CN1CCCC1CCNC(=O)[C@H]1CNC[C@@H](COc2cccc(F)c2)C1 (stereo not given in full) | 0.269 |
| Cc1cc(-c2cc3c(n(Cc4cccnc4)c2=O)CCN(C(=O)c2n[nH]c4c2CCC4)C3)ccc1F | 4.42 |

assay: galactose survival enhancers in mitochondrial complex I cybrids – cell-based, galactose medium, ATP luminescence, primary screen (AID 1645843); conditions: complex I mutant cybrid cells, 72 h, stronger effect = higher value;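 further: positive z means more ATP and so rescue of galactose-driven cybrid death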

| Structure (SMILES) | z-score |
| --- | --- |
| CC(C)C[C@H]1NC(=O)[C@H]2CN(C(=O)OCc3ccccc3)CCN2C1=O | -0.205 (inactive) |
| COC(=O)CCN1CC(OCc2ccncc2)CN(C(=O)c2csc(SC)n2)CC1=O (stereo not given) | 0.42 (inactive) |
| CCCCNC(=O)[C@@H]1C[C@H](CN2CCOCC2)CN(Cc2ccc3ccccc3c2)C1 | -0.385 (inactive) |
| CC(C)CCNc1cc(C(=O)NCCn2ccnc2)cc(S(=O)(=O)Nc2ccccc2)c1 | -0.47 (inactive) |
| Cc1ccc(C(C)CCN2CCC3(CC2)C(=O)N(C(C)C)C(=O)N3CCC(C)C)o1 (stereo not given) | 0.91 (inactive) |
| COCCCNC(=O)c1nn(C)c2c1CN(C(=O)Cc1c(C)[nH]c3c(F)cccc13)CC2 | 0.99 (inactive) |
| O=C([C@@H]1C[C@H](CN2CCOCC2)CN(Cc2ccc3ccccc3c2)C1)N1CCCC1 | -0.585 (inactive) |
| O=C1N[C@@H](Cc2c[nH]c3ccccc23)C(=O)N2C[C@@H](NCc3ccccc3Cl)C[C@@H]12 | -0.945 (inactive) |
| CN(C)c1ccc(/C=C/CN2CC(=O)N(CCCN3CCCC3=O)CC(O)C2)cc1 (stereo not given) | 0.35 (inactive) |
| Cc1ccc(C(=O)N[C@H]2C[C@H]3C(=O)N[C@@H](Cc4ccc(O)cc4)C(=O)N3C2)cc1F | 0.075 (inactive) |
| Cc1csc(-c2cc(C(=O)N3CCC(N(C)C)C3)cc(S(=O)(=O)N3CCOCC3)c2)c1 (stereo not given) | 0.805 (inactive) |
| O=C1N[C@@H](Cc2ccccc2)C(=O)N2CCN(C(=O)c3cccs3)C[C@H]12 | -1.15 (inactive) |
| O=C1N[C@@H](COCc2ccccc2)C(=O)N2C[C@@H](NCc3cnn(-c4cccc(F)c4)c3)C[C@@H]12 | -0.845 (inactive) |
| Cc1cc(-c2cc3c(n(Cc4cccnc4)c2=O)CCN(C(=O)C2Cc4ccccc4O2)C3)ccc1F (stereo not given) | -0.785 (inactive) |
| Cn1nc(C(=O)N2CCCCC2)c2c1CCC(NCC1(c3ccccc3)CCOCC1)C2 (stereo not given) | -0.59 (inactive) |
| Cc1[nH]cnc1CNc1cc(C(=O)Nc2cccc(N(C)C)c2)cc(S(=O)(=O)N2CCCC2)c1 | 0.055 (inactive) |
| CN1CC(=O)N2CCN(C(=O)NCc3ccccc3)C[C@@H]2C1=O | -0.795 (inactive) |
| COc1ccc(CN2C[C@@H](CN3CCOCC3)C[C@@H](C(=O)NCC3CCCO3)C2)cc1OC (stereo not given in full) | 1.14 (inactive) |
| CCOC(=O)c1csc(CCNC2CCc3c(c(C(=O)N4CCc5ccccc5C4)nn3C)C2)n1 (stereo not given) | -1.24 (inactive) |
| O=C(NCc1ccccn1)c1cc(NCC2CC2)cc(S(=O)(=O)N2CCCC2)c1 | 0.59 (inactive) |

| Structure (SMILES) | z-score |
| --- | --- |
| COC(=O)c1c(NC(=O)C2CCC2)c2cc(NC3CCSCC3)cnc2n1CCc1ccccn1 | 1.1 (inactive) |
| CCOC(=O)c1nn(CCC(F)(F)F)c2c1CN(C(=O)c1ccco1)CC2 | -0.32 (inactive) |
| CNS(=O)(=O)c1cc(NCc2cc3ccccc3s2)cc(C(=O)Nc2ccc(OC)cc2)c1 | 2.26 (inactive) |
| Cc1noc(C)c1CC(=O)N1CCc2c(c(C(=O)N3CCOCC3)nn2CCCc2ccccc2)C1 | -0.895 (inactive) |
| CC(C)CN1CC(OCc2cccc(F)c2)CN(Cc2cccn2-c2ncccn2)CC1=O (stereo not given) | 0.085 (inactive) |
| C=CCn1nc(C(=O)N2CCCC2)c2c1CCC(NCc1ccccc1OC(F)(F)F)C2 (stereo not given) | -0.3 (inactive) |
| COCCN1C(=O)N(C2Cc3ccccc3C2)C(=O)C12CCN(Cc1cnn(C)c1C)CC2 | 1.21 (inactive) |
| COc1cccc(C(=O)N2CCN3C(=O)[C@@H]4C[C@@H](O)CN4C(=O)[C@H]3C2)c1 | 0.555 (inactive) |
| Cn1nc(C(=O)NCc2cccnc2)c2c1CCN(Cc1ccc3c(c1)Cc1ccccc1-3)C2 | 0.125 (inactive) |
| O=C1N[C@@H](CSCc2ccccc2)C(=O)N2CCN(C(=O)Oc3ccccc3)C[C@H]12 | -1.57 (inactive) |
| Cc1csc(-c2cc(C(=O)NCCCN3CCOCC3)cc(S(=O)(=O)N3CCOCC3)c2)c1 | 2.09 (inactive) |
| CC(C)Cn1nc(C(=O)N2CCCC2)c2c1CCC(NCCc1cccs1)C2 (stereo not given) | 0.555 (inactive) |
| Cc1ncc(CNc2cc(C(=O)Nc3cccc(N(C)C)c3)cc(S(=O)(=O)N3CCCC3)c2)[nH]1 | 0.295 (inactive) |
| O=C(N[C@H]1C[C@H]2C(=O)N3CCC[C@H]3C(=O)N2C1)c1cccnc1Oc1ccc(Cl)cc1 | -0.34 (inactive) |
| CCCCc1ncc(CN2CCc3c(cc(-c4ccncc4)c(=O)n3C/C=C/c3ccccc3)C2)[nH]1 | -0.41 (inactive) |
| Cc1ccc(-c2cc(C(=O)N3CCSCC3)cc(S(=O)(=O)N3CCOCC3)c2)s1 | 0.905 (inactive) |
| Cc1ccc(C(C)CCN2CCc3c(c(C(=O)N4CCC(O)CC4)nn3CCc3ccccc3)C2)o1 (stereo not given) | 0.6 (inactive) |
| COCc1ccc(CN2CCC3(CC2)C(=O)N(C2Cc4ccccc4C2)C(=O)N3CC(C)C)o1 | 1.99 (active) |
| CN1CCCC1CCNC(=O)[C@H]1CNC[C@@H](COc2cccc(F)c2)C1 (stereo not given in full) | 1.83 (inactive) |
| Cc1cc(-c2cc3c(n(Cc4cccnc4)c2=O)CCN(C(=O)c2n[nH]c4c2CCC4)C3)ccc1F | -1.53 (inactive) |
